Laboratory results taken from the supplement of paper PMC10849652.
Of roughly 8,800 targets only a part is listed; those with a hit were picked by preference. About 0.5% of all pairs of compound and target were hits.

Key:
Experiment in all cases: log2 fold change, soluble protein after heating vs DMSO (PISA); higher = thermal stabilisation; K562 lysate, 10 uM; active = over 0.2 and 3.5 SD of the protein, either way, in both replicates (recomputed)
ibrutinib = compound: C=CC(=O)N1CCC[C@@H](n2nc(-c3ccc(Oc4ccccc4)cc3)c3c(N)ncnc32)C1 [ibrutinib]
Method in brief: (§1)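 Values give the log-two fold change in thermal stability against solvent controls, from duplicates. Crude K562 extract at 1 mg/mL protein, made by dounce homogenisation in PBS pH 7.4 with 1 mM MgCl2, was treated with 10 μM compound for 30 min. After 3 min heating across 48°C-58°C, aliquots were pooled, adjusted to 0.5% NP-40 at 4°C and centrifuged at 21,000xg for 90 min. The supernatant was measured by TMTpro 16plex LC-MS/MS with channel sums equalised.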

[1] = compound: CC(=O)c1cnc2ccc(-c3cc(Cl)c(O)c(Cl)c3)nc2c1N[C@H]1CC[C@H](CN(C)C)CC1
Method in brief: as §1

ralimetinib = compound: CC(C)(C)Cn1c(N)nc2ccc(-c3[nH]c(C(C)(C)C)nc3-c3ccc(F)cc3)nc21 [ralimetinib]
Method in brief: as §1

[2] = compound: CC(C)(O)CC(=O)NCCn1ccc2ncnc(Nc3ccc(Oc4cccc(C(F)(F)F)c4)c(Cl)c3)c21
Method in brief: as §1

[3] = compound: CC(C)C1=C2N=C(C=C(N2N=C1)NCC3=CC=CC=C3)NCCCCCCN
Method in brief: as §1

[4] = compound: CC1=C(C(CC(=O)N1)C2=CC=C(C=C2)C(F)(F)F)C(=O)NC3=C(C=C4C(=C3)C=NN4)F
Method in brief: as §1

[5] = compound: CC1=C(C2=C(C=C1)C(=O)C3=CC=CC=C3N2CCCN)C
Method in brief: as §1

[6] = compound: CC1=C(C=C(C=C1)NC(=O)C2=CC(=CC=C2)C(C)(C)C#N)NC3=CC4=C(C=C3)N=CN(C4=O)C
Method in brief: as §1

[7] = compound: CC1=C(C=C(C=C1)NC(=O)C2=CC(=CC=C2)N(C)C)NC(=O)C3=CC=C(C=C3)O
Method in brief: as §1

[8] = compound: CC1=CC=C(C=C1)SC2=C3C=C(SC3=CN=C2)C(=O)N
Method in brief: as §1

Measured: log2 fold change

AIF1L (UniProt Q9BQI0)
inactive: ibrutinib 0.169 | [1] 0.032 | ralimetinib 0.029 | [2] -0.003 | [3] -0.105 | [4] -0.012 | [5] 0.159 | [6] -0.014 | [7] -0.005 | [8] -0.013

AGPS (UniProt O00116)
Sequence of UniProt O00116 (O00116 whole entry, looked up): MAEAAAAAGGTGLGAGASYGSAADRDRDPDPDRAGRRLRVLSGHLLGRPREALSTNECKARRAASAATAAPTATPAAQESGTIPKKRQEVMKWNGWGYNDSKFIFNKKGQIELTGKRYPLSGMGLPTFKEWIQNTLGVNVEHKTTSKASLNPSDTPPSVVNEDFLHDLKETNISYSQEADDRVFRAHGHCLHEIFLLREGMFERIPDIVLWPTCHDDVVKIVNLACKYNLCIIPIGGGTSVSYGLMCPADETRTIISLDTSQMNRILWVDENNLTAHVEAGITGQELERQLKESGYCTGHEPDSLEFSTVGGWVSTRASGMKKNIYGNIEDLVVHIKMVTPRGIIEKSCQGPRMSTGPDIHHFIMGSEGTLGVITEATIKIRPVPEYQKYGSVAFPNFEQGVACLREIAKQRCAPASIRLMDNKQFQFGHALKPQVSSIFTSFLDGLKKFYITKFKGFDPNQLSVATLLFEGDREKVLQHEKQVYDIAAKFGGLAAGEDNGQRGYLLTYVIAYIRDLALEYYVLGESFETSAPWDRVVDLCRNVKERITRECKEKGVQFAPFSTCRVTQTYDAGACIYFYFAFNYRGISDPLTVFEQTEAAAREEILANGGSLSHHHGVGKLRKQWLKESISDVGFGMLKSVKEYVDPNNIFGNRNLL
inactive: ibrutinib 0.01 | [1] -0.004 | ralimetinib -0.013 | [2] -0.07 | [3] -0.065 | [4] 0.012 | [5] 0.025 | [6] -0.177 | [7] -0.005 | [8] -0.02

ANXA1 (UniProt P04083)
inactive: ibrutinib -0.001 | [1] 0.007 | ralimetinib -0.003 | [2] 0.007 | [3] 0.005 | [4] -0.01 | [5] 0.03 | [6] -0.024 | [7] 0.025 | [8] -0.003

ABCD3 (UniProt P28288)
inactive: ibrutinib -0.035 | [1] -0.083 | ralimetinib -0.067 | [2] 0.064 | [3] 0.185 | [4] 0.01 | [5] -0.096 | [6] -0.028 | [7] -0.073 | [8] -0.031

AKAP11 (UniProt Q9UKA4)
inactive: ibrutinib 0.032 | [1] -0.111 | ralimetinib 0.058 | [2] -0.068 | [3] 0.054 | [4] 0.065 | [5] -0.015 | [6] -0.002 | [7] 0.003 | [8] 0.085

ARMCX3 (UniProt Q9UH62)
Sequence of UniProt Q9UH62 (Q9UH62 whole entry, looked up): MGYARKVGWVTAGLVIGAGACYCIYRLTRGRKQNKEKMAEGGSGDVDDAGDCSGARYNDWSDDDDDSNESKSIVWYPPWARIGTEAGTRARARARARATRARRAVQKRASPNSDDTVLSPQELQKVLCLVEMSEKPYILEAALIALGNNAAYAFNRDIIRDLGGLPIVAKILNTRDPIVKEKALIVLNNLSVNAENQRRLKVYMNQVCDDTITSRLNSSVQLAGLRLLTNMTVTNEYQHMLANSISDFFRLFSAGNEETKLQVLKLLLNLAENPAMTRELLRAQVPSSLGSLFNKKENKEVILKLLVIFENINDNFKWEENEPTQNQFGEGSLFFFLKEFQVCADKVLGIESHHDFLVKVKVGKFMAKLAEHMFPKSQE
inactive: ibrutinib -0.073 | [1] -0.027 | ralimetinib 0.006 | [2] 0.013 | [3] -0.042 | [4] -0.053 | [5] -0.029 | [6] 0.004 | [7] 0.039 | [8] 0

ANKRD52 (UniProt Q8NB46)
inactive: ibrutinib 0.01 | [1] -0.089 | ralimetinib -0.002 | [2] -0.025 | [3] 0.022 | [4] 0.007 | [5] -0.058 | [6] 0.011 | [7] 0.047
active: [8] -0.363

ARAF (UniProt P10398)
Sequence of UniProt P10398 (P10398 whole entry, looked up): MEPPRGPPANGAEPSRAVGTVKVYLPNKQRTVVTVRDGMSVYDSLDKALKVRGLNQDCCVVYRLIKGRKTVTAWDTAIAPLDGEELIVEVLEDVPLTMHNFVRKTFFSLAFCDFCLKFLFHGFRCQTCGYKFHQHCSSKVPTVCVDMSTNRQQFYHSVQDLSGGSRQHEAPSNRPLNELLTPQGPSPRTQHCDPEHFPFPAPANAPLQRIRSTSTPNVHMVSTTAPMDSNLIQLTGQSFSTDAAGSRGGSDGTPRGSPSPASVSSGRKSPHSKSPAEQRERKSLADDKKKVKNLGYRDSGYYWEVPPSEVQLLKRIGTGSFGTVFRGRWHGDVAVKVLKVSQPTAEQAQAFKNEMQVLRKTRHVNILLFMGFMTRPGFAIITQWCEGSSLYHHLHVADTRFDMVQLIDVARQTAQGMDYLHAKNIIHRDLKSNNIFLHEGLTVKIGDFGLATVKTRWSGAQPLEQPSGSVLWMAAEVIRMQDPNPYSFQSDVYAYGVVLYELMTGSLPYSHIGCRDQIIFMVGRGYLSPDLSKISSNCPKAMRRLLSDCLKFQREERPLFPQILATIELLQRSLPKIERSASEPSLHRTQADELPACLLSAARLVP
inactive: ibrutinib 0.071 | [1] -0.012 | ralimetinib 0.029 | [2] -0.01 | [3] 0.058 | [4] -0.007 | [5] 0.004 | [6] 0.004 | [7] 0.041 | [8] 0.003

ARHGAP21 (UniProt Q5T5U3)
inactive: ibrutinib 0.016 | [1] 0.047 | ralimetinib 0.017 | [2] -0.047 | [3] 0.022 | [4] 0.077 | [5] -0.053 | [6] 0.062 | [7] 0.052 | [8] -0.015

ABI1 isoform 9 (UniProt Q8IZP0)
Sequence of UniProt Q8IZP0 (Q8IZP0 whole entry, looked up): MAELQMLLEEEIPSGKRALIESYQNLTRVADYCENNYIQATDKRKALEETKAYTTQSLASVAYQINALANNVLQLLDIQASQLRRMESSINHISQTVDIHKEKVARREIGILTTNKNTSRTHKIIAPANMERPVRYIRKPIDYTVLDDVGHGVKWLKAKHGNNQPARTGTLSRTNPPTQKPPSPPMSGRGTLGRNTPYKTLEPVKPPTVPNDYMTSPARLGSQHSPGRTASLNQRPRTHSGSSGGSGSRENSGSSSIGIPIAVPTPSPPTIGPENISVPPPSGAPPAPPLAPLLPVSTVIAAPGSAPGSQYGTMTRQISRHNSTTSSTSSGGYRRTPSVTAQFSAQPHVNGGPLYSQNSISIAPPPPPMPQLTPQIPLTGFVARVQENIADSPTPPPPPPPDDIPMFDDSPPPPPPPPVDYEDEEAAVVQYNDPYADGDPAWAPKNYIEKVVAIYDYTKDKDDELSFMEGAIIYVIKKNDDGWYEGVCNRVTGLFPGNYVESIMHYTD
inactive: ibrutinib 0.034 | [1] 0.023 | ralimetinib -0.031 | [2] -0.005 | [3] 0.031 | [4] -0.02 | [5] -0.008 | [6] 0.024 | [7] -0.012 | [8] 0.003

AGPAT1 (UniProt Q99943)
inactive: ibrutinib -0.121 | [1] -0.05 | ralimetinib 0.027 | [2] -0.051 | [3] -0.026 | [4] 0.06 | [5] 0.012 | [6] 0.02 | [7] 0.043 | [8] 0.042

AP4B1 (UniProt Q9Y6B7)
Sequence of UniProt Q9Y6B7 (Q9Y6B7 whole entry, looked up): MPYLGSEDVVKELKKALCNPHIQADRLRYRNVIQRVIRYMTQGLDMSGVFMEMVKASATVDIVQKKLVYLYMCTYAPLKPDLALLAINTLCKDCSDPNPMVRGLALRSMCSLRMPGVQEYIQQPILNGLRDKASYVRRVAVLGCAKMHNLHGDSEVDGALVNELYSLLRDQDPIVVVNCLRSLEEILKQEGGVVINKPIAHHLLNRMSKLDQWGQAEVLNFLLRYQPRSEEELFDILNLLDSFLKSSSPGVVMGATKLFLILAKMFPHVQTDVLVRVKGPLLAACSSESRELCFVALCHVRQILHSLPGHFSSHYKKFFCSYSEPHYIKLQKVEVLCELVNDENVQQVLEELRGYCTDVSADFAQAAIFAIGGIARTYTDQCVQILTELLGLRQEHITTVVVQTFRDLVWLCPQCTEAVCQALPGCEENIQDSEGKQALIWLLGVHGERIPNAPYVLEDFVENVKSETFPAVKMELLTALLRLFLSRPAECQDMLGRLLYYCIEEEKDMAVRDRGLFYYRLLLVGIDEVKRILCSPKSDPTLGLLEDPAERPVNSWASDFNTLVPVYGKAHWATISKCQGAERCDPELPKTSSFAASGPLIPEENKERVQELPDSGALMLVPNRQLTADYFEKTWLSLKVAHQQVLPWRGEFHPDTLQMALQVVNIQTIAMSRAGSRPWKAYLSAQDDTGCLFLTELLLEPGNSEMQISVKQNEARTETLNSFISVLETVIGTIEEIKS
inactive: ibrutinib -0.028 | [1] -0.048 | ralimetinib -0.044 | [2] 0 | [3] 0.034 | [4] 0.003 | [5] -0.027 | [6] -0.02 | [7] -0.041 | [8] -0.041

ARL15 (UniProt Q9NXU5)
Sequence of UniProt Q9NXU5 (Q9NXU5 whole entry, looked up): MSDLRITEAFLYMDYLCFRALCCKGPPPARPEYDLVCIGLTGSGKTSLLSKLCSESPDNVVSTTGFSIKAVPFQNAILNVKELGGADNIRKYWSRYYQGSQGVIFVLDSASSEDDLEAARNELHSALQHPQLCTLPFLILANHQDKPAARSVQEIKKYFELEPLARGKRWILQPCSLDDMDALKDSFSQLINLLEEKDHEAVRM
inactive: ibrutinib -0.015 | [1] 0.048 | ralimetinib -0.012 | [2] -0.05 | [3] 0.015 | [4] 0.005 | [5] 0.005 | [6] 0.001 | [7] 0.033 | [8] -0.005

AKAP8L (UniProt Q9ULX6)
inactive: ibrutinib 0 | [1] -0.046 | ralimetinib 0.002 | [2] -0.019 | [3] 0.009 | [4] -0.02 | [5] 0.003 | [7] 0.046 | [8] 0.032
active: [6] -0.271

ALG13 (UniProt Q9NP73)
inactive: ibrutinib 0.118 | [1] 0.037 | ralimetinib 0.008 | [2] 0.026 | [3] 0.022 | [4] 0.065 | [5] -0.025 | [6] 0.063 | [7] 0.012 | [8] -0.001

ABL1 isoform 2 (UniProt P00519)
inactive: ibrutinib 0.157 | [1] 0.077 | ralimetinib 0.019 | [2] 0.024 | [3] -0.017 | [4] -0.014 | [5] -0.01 | [6] 0.048 | [7] 0.011 | [8] -0.043

AIMP1 isoform 2 (UniProt Q12904)
inactive: ibrutinib 0.009 | [1] 0.012 | ralimetinib 0.026 | [2] 0.018 | [3] 0.022 | [4] -0.026 | [5] 0.005 | [6] -0.014 | [7] -0.006 | [8] 0.006

ABHD11 (UniProt Q8NFV4)
Sequence of UniProt Q8NFV4 (Q8NFV4 whole entry, looked up): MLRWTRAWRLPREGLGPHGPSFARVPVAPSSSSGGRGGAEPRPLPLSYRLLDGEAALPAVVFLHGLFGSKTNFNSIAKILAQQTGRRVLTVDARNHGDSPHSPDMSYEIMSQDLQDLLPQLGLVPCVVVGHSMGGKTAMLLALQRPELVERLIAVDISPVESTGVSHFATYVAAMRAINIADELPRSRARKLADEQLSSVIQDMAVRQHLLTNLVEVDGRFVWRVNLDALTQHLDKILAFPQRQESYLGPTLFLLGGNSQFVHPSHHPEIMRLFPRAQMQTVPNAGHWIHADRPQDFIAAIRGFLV
inactive: ibrutinib -0.012 | [1] 0.057 | ralimetinib -0.04 | [2] -0.048 | [3] -0.2 | [4] 0.018 | [5] -0.241 | [6] -0.013 | [7] 0 | [8] -0.017

ANLN (UniProt Q9NQW6)
inactive: ibrutinib 0.025 | [1] -0.027 | ralimetinib 0.02 | [2] -0.001 | [3] -0.014 | [4] 0.02 | [5] -0.01 | [6] 0.026 | [7] 0.029 | [8] -0.04

ACTBL2 (UniProt Q562R1)
Sequence of UniProt Q562R1 (Q562R1 whole entry, looked up): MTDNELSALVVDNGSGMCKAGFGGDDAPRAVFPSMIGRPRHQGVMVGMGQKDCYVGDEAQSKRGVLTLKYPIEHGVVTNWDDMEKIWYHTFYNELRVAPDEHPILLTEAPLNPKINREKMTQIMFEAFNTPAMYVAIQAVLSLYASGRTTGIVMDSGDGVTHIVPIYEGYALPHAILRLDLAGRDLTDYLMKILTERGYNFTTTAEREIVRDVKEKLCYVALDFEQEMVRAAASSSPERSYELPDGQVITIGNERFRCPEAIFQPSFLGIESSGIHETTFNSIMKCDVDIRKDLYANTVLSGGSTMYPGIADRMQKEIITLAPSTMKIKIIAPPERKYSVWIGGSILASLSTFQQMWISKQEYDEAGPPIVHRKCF
inactive: ibrutinib 0.001 | [1] -0.016 | ralimetinib 0.006 | [2] 0.082 | [3] -0.034 | [4] 0.086 | [5] 0.069 | [6] -0.043 | [7] 0.017 | [8] 0.123

ANP32E (UniProt Q9BTT0)
inactive: ibrutinib 0.03 | [1] -0.009 | ralimetinib -0.015 | [2] 0.001 | [3] 0.022 | [4] -0.051 | [5] -0.072 | [6] 0.011 | [7] -0.065 | [8] 0.063

ABHD12 isoform 2 (UniProt Q8N2K0)
inactive: ibrutinib -0.039 | [1] -0.03 | ralimetinib 0.043 | [2] -0.014 | [3] 0.05 | [4] 0.052 | [5] 0.021 | [6] 0.022 | [7] -0.05 | [8] 0.033

AK4 (UniProt P27144)
inactive: ibrutinib 0.06 | [1] -0.019 | ralimetinib -0.036 | [2] -0.016 | [3] -0.008 | [4] 0.021 | [5] -0.005 | [6] 0.012 | [7] 0.022 | [8] -0.017

APEX1 (UniProt P27695)
Sequence of UniProt P27695 (P27695 whole entry, looked up): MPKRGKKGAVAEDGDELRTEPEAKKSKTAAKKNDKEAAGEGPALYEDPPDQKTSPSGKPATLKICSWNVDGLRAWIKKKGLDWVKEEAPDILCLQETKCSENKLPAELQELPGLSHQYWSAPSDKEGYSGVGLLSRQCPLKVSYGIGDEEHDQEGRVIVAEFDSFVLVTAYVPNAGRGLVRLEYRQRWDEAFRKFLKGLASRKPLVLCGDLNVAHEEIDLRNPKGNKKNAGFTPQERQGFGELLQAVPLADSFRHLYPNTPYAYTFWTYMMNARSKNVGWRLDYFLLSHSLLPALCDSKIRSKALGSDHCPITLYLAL
inactive: ibrutinib 0.048 | [1] -0.001 | ralimetinib -0.014 | [2] 0.026 | [3] 0.006 | [4] 0.001 | [5] -0.02 | [6] -0.011 | [7] 0.01 | [8] 0.019

ASCC2 (UniProt Q9H1I8)
Sequence of UniProt Q9H1I8 (Q9H1I8 whole entry, looked up): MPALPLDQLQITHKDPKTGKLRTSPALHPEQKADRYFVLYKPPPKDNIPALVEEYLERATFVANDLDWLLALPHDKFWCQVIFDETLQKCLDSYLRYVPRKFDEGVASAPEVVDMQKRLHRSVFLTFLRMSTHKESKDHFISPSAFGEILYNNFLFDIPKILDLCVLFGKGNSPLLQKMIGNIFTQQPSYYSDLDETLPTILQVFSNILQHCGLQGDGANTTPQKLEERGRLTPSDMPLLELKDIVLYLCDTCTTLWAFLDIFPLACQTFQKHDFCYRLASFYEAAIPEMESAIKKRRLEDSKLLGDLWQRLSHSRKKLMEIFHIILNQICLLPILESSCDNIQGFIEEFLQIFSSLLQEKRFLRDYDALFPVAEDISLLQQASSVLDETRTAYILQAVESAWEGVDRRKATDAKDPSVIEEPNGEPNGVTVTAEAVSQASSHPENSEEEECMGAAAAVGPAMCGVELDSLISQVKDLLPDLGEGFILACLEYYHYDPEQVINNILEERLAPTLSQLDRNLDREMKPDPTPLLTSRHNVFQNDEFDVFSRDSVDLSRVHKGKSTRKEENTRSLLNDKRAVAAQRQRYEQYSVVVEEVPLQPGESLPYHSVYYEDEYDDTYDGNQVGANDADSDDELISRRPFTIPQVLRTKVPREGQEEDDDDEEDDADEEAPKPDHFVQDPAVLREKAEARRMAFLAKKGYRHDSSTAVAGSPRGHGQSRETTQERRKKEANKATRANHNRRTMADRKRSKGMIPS
active: ibrutinib -0.328
inactive: [1] 0.029 | ralimetinib 0.057 | [2] -0.041 | [3] 0.012 | [4] 0.004 | [5] 0.02 | [6] 0.01 | [7] 0.064 | [8] -0.01

ALKBH4 (UniProt Q9NXW9)
inactive: ibrutinib 0.076 | [1] 0.056 | ralimetinib 0.032 | [2] 0.003 | [3] -0.031 | [4] 0.031 | [5] -0.036 | [6] 0.004 | [7] -0.006 | [8] 0.002

ADRM1 (UniProt Q16186)
inactive: ibrutinib 0.005 | [1] -0.009 | ralimetinib 0.027 | [2] -0.007 | [3] 0.026 | [4] -0.028 | [5] -0.011 | [6] 0.019 | [7] 0.012 | [8] -0.01

ARL1 (UniProt P40616)
inactive: ibrutinib -0.029 | [1] -0.005 | ralimetinib 0.027 | [2] -0.001 | [3] -0.017 | [4] 0.098 | [5] -0.026 | [6] 0.134 | [7] -0.021 | [8] -0.027

ACIN1 (UniProt E7EQT4)
inactive: ibrutinib 0.049 | [1] -0.033 | ralimetinib 0.123 | [2] -0.052 | [3] 0.028 | [4] -0.017 | [5] -0.052 | [6] 0.094 | [7] -0.03 | [8] -0.002

ARGLU1 (UniProt Q9NWB6)
inactive: ibrutinib 0.027 | [1] -0.034 | ralimetinib -0.027 | [2] 0.015 | [3] 0.005 | [4] -0.008 | [5] 0.026 | [6] -0.027 | [7] -0.022 | [8] 0.019
